Assay outcomes from PubChem.
Only some compounds are listed: those with a hit (about 3% of all), similar ones and a draw of the others.
USP1-UAF1 inh – USP1/UAF1 (human) deubiquitinase inhibition. O94782. recombinant USP1/UAF1, Ub-Rhodamine cleavage fluorescence. Potency, µM (titrated, usually from 57.1 µM), without a hit: top-dose activity change, negative = inhibition, actives largely listed as inhibitors. 390,000 compounds, 0.23% hits. AID 743255; further: on the % scale 0 is the no-effect control and ±100 the full control effect; nearly all actives have a fitted effect of over 60% in size
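USP1/UAF1 complex at 1 nM was preincubated with compound for 15 min at room temperature, then Ub-Rho substrate (150nM final) was added. Fluorescence (480/540 nm) was read kinetically, 6 reads every 60 seconds.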
VDR inh – blocks the human vitamin D receptor; P11473; VDR-SRC2-3 peptide fluorescence polarization, 2 h; Potency, µM, for the others: max response, negative = inhibition, hits mostly inhibitors; 400,000 compounds, 0.93% hits; AID 504847; further: on the % scale 0 is the no-effect control and ±100 the full control effect
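After 23 nl compound addition and a short centrifugation, plates sat for 2 hours at ambient temperature; polarization of fluorescence then indicated loss of VDR binding to peptide SRC2-3.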
GCN5L2 inh – blocks human GCN5L2 histone acetyltransferase; GCN5L2 HAT assay, ThioGlo1 CoA-SH fluorescence; Q92830; AID 504327; 390,000 compounds, 0.21% hits; Potency, µM (highest dose often 58.9 µM), for inactives: at the highest dose activity change, negative = inhibition, usual class: inhibitors; further: on the % scale 0 is the no-effect control and ±100 the full control effect
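qHTS, 1536-well. 20nM enzyme, pH 7.5 HEPES/EDTA/Tween-20 buffer; 15 min compound preinc., RT. Start: 75uM H3(1-25), 70uM AcCoA, 50uM ThioGlo1. Read Ex340/Em540 at t=0 (autofluorescence flag) and t=20 min.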
PTAP TSG101 blk – blocks PTAP/TSG101 interaction to inhibit HIV-1 budding. Fluorescence polarization, FITC-PTAP peptide / Tsg101 binding. Potency, µM (highest dose often 115 µM), for the others: at the highest dose activity change, negative = inhibition, hits mostly inhibitors. 340,000 tested, under 10 active. Q99816; active means well fitted inhibition curve with a large enough effect in the main read-out, with a control signal flat, not every such curve was filed as active; inconclusive means small, poorly fitted or top-dose-only effect, or effect the other way, or a change in a side signal; inactive means no such curve, though single readings can be large or run the other way; further: % of control where 0% means no effect
Target sequence (Q99816 whole entry, looked up): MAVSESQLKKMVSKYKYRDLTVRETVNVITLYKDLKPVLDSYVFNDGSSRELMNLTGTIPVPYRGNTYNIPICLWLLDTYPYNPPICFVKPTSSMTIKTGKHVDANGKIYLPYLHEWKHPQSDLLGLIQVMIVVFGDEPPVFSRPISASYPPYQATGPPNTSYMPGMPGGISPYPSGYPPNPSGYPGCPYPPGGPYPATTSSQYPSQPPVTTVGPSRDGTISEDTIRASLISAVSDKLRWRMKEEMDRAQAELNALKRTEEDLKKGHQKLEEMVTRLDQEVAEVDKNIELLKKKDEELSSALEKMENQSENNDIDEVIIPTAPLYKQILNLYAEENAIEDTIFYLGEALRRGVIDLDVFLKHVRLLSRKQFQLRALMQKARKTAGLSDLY
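Tsg101 binding domain (10 uM final) was mixed with compound and a FITC-labeled PTAP peptide (50 nM final) in HEPES pH 7.5 buffer with NaCl, Tween 20, EDTA and TCEP; fluorescence polarization was read after 20 min at r.t.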
PLK1 PBD inh – inhibitors of human PLK1 polo-box domain binding; Potency, µM, without a hit: max response, negative = inhibition, most hits filed as inhibitors; 360,000 compounds, 2.8% hits; Plk1 PBD binding of FITC phosphopeptide, fluorescence polarization; P53350; further: series mostly up to about 57 µM; on the % scale 0 is the no-effect control and ±100 the full control effect; nearly all actives have a fitted effect of over 65% in size
* hit, by the source's call. Unless noted, the call rests on the fitted dose curve; in most records, active means well fitted curve in the direction sought with a large enough effect; inconclusive means small, poorly fitted or top-dose-only effect, or another doubt; inactive means no such curve, though single readings can be large; an effect the other way counts as inactive or inconclusive. Potency means the concentration at half of the fitted maximal effect.

Screening CCOC(=O)C1=C(C)N=c2s/c(=C\c3ccc(OCC(=O)O)c(OC)c3)c(=O)n2C1c1ccc(OC)cc1 (stereo unspecified) returned USP1-UAF1 inh inconclusive, VDR inh inconclusive, GCN5L2 inh -8%, PTAP TSG101 blk 4% and PLK1 PBD inh -23%.
CC(C)CCNC(=O)C1CCN(C(=O)c2cc3sccc3n2Cc2ccc(Cl)cc2)CC1 was read as USP1-UAF1 inh -14%, VDR inh 6% and GCN5L2 inh -7%.
O=C(Cc1cccc(NC(=O)C2CCCN(C(=O)C3CCCC3)C2)c1)Nc1cccc(C(=O)N2CCOCC2)c1 (stereo unspecified) was read as USP1-UAF1 inh -30%, VDR inh -17%, PTAP TSG101 blk -4% and PLK1 PBD inh -7%.
For COc1cc(/C=C2\SC(c3ccccc3)=NC2=O)cc(Cl)c1O the results were USP1-UAF1 inh inconclusive, VDR inh inconclusive, GCN5L2 inh -15%, PTAP TSG101 blk -3% and PLK1 PBD inh 11µM*.
For Cc1ccc(NC(=O)Cn2cc(C(=O)c3ccco3)c3ccccc32)cc1 the results were USP1-UAF1 inh -11%, VDR inh 7% and GCN5L2 inh inconclusive.
CC(=O)Nc1ccc(C2CC(c3ccc(Cl)cc3)=NN2c2ccccc2)cc1 (stereo unspecified) was read as USP1-UAF1 inh -13%, VDR inh 6%, GCN5L2 inh 32µM*, PTAP TSG101 blk 0% and PLK1 PBD inh -1%.
`COc1ccc(N2CCN(C(CNC(=O)CC(C)C)c3ccc4c(c3)OCO4)CC2)cc1` (stereo unspecified) gave USP1-UAF1 inh -5%, VDR inh 11% and GCN5L2 inh 2%.
Screening O=C(NCc1ccco1)c1ccc(Cl)s1 returned USP1-UAF1 inh -19%, VDR inh -14%, GCN5L2 inh -4%, PTAP TSG101 blk -5% and PLK1 PBD inh -9%.
Screening O=C(O)CCCCCN1C(=O)/C(=C\c2cn(-c3ccccc3)nc2-c2cccs2)SC1=S returned USP1-UAF1 inh inconclusive, VDR inh -19%, GCN5L2 inh inconclusive, PTAP TSG101 blk 0% and PLK1 PBD inh 50%.
Screening Cc1ccc(C(C[N+](=O)[O-])c2c(-c3ccccc3O)[nH][nH]c2=O)cc1 (stereo unspecified) returned USP1-UAF1 inh inconclusive, VDR inh 22µM*, GCN5L2 inh -6%, PTAP TSG101 blk -1% and PLK1 PBD inh inconclusive.
COC(=O)c1ccc(NC(=O)CSc2ccccc2)cc1 was read as USP1-UAF1 inh -15%, VDR inh 50µM*, GCN5L2 inh 2%, PTAP TSG101 blk 0% and PLK1 PBD inh 21µM*.
For COc1ccc(C(c2c(C)[nH]n(C(N)=S)c2=O)C(C#N)C#N)cc1 (stereo unspecified) the results were USP1-UAF1 inh -12%, VDR inh 28µM*, GCN5L2 inh 2%, PTAP TSG101 blk -7% and PLK1 PBD inh 21µM*.
Cc1ccc(NC(=O)Nc2cccc(Cl)c2)c(C(=O)O)c1 was read as USP1-UAF1 inh -19%, VDR inh inconclusive, GCN5L2 inh -13%, PTAP TSG101 blk -7% and PLK1 PBD inh 19µM*.
COc1cc(-c2[nH]nc3c2C(c2ccoc2)C(C#N)=C(N)O3)cc(OC)c1OC (stereo unspecified) was read as USP1-UAF1 inh -18%, VDR inh -14%, GCN5L2 inh -3%, PTAP TSG101 blk -3% and PLK1 PBD inh inconclusive.
For C=CC(C1=CC(=O)C=CC1=O)c1ccccc1 (stereo unspecified) the results were VDR inh 35µM* and GCN5L2 inh -2%.
Screening CC1CCCC(NC(=O)CCS(=O)(=O)c2ccc3c(c2)NC(=O)CS3)C1C (stereo unspecified) returned USP1-UAF1 inh -26%, VDR inh inconclusive, GCN5L2 inh -2%, PTAP TSG101 blk -1% and PLK1 PBD inh 30µM*.
CC(=O)N1CCc2cc(S(=O)(=O)NC(Cc3ccccc3)C(=O)NCc3ccccc3)ccc21 (stereo unspecified) was read as USP1-UAF1 inh -17%, VDR inh -9% and GCN5L2 inh -1%.
`Cc1cccc(NC(=O)CSc2nnc(-c3ccco3)c(-c3ccco3)n2)c1C` gave USP1-UAF1 inh -8%, VDR inh inconclusive, GCN5L2 inh inconclusive, PTAP TSG101 blk -6% and PLK1 PBD inh 15µM*.
Screening N[C@H](C(=O)O)c1ccc(C(=O)O)cc1 returned VDR inh 5% and GCN5L2 inh -14%.
Screening CC(C)[C@@H]1Cc2[nH]c(=O)[nH]c(=O)c2[C@H](c2ccc(F)cc2)O1 returned PLK1 PBD inh 0%.
For COc1cccc(N=Cc2c[nH][nH]c2=O)c1 the results were USP1-UAF1 inh -19%, VDR inh inconclusive, GCN5L2 inh -15%, PTAP TSG101 blk -5% and PLK1 PBD inh 27µM*.
For Cc1ccc(C(=O)CSc2nccn2-c2ccccc2)cc1 the results were USP1-UAF1 inh -26%, VDR inh -16%, GCN5L2 inh -14%, PTAP TSG101 blk -3% and PLK1 PBD inh 21µM*.
`CN1/C(=C\C=C2/SC(=S)NC2=O)C(C)(C)c2ccccc21` gave USP1-UAF1 inh 25µM*, VDR inh inconclusive, GCN5L2 inh 16%, PTAP TSG101 blk inconclusive and PLK1 PBD inh 82%.
O=C(CCNC(=O)Cn1cnc2ccccc2c1=O)NCC1CCCO1 (stereo unspecified) was read as USP1-UAF1 inh -2%, VDR inh -15%, GCN5L2 inh 4%, PTAP TSG101 blk 0% and PLK1 PBD inh -12%.
For O=C1CCCc2cc(S(=O)(=O)NCC3CCC(C(=O)NCc4ccccc4Cl)CC3)ccc2N1 (stereo unspecified) the results were USP1-UAF1 inh -25%, VDR inh 16% and GCN5L2 inh -18%.
O=C(CNC(=O)c1cccs1)Nc1ncccc1O was read as USP1-UAF1 inh -8%, VDR inh -7%, GCN5L2 inh -3%, PTAP TSG101 blk -4% and PLK1 PBD inh -2%.
Screening COc1ccc(N(CC(=O)Nc2ccc(F)c(F)c2)S(=O)(=O)c2c(C)n[nH]c2C)cc1 returned USP1-UAF1 inh -22%, VDR inh 7%, GCN5L2 inh -27%, PTAP TSG101 blk 4% and PLK1 PBD inh -9%.
Screening COCCNC(=O)C1(C)Cc2c(-c3ccc4c(c3)OCO4)ccnc2O1 (stereo unspecified) returned PLK1 PBD inh 5%.
`Cc1ccc(S(=O)(=O)N2CCOCC2)cc1NC(=O)CSc1ccccn1` gave USP1-UAF1 inh -20%, VDR inh -4%, GCN5L2 inh -17%, PTAP TSG101 blk -3% and PLK1 PBD inh 30µM*.
`Cc1ccc([C@@H]2CC=C(C(=O)O)[C@H](c3ccc(C(C)(C)C)cc3)N2S(=O)(=O)c2ccc(C)cc2)cc1` gave USP1-UAF1 inh inconclusive, VDR inh -6%, GCN5L2 inh inconclusive, PTAP TSG101 blk -10% and PLK1 PBD inh 27µM*.
CN(C)C(=S)Nn1c(-c2ccccc2)nc2ccccc2c1=O was read as USP1-UAF1 inh -11%, VDR inh -2%, GCN5L2 inh -2%, PTAP TSG101 blk 2% and PLK1 PBD inh -10%.
